These results are taken from ChEMBL document CHEMBL1961873, “Compounds: GSK PKIS; Assays: Nanosyn kinase panel” (2012).

For assay [1], the target named is Platelet-derived growth factor receptor beta (Homo sapiens) (UniProt P09619). The settings on record: at 1 µM.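 Further: each value is a mean percent inhibition.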
For assay [2], the target named is Tyrosine-protein kinase FRK (Homo sapiens) (UniProt P42685). The conditions noted are these: at 0.1 µM.
The target is the same in assay [3]. The settings on record: at 1 µM.
The target in assay [4] is Protein-tyrosine kinase 2-beta (Homo sapiens) (UniProt Q14289). The conditions noted are these: at 0.1 µM.
The target is the same in assay [5]. The conditions noted are these: at 1 µM.
For assay [6], the target named is Proto-oncogene tyrosine-protein kinase receptor Ret (Homo sapiens) (UniProt P07949). The settings on record: at 0.1 µM.
The target is the same in assay [7]. The conditions noted are these: at 1 µM.
The test system of assay [8] is Proto-oncogene tyrosine-protein kinase receptor Ret (Homo sapiens), P07949 [V804L]. The settings on record: at 0.1 µM.
For assay [9] the test system is unchanged. The conditions noted are these: at 1 µM.
The test system of assay [10] is Proto-oncogene tyrosine-protein kinase receptor Ret (Homo sapiens), P07949 [Y791F]. The settings on record: at 0.1 µM.
The test system is the same in assay [11]. The conditions noted are these: at 1 µM.
Assay [12] addresses Macrophage-stimulating protein receptor (Homo sapiens) (UniProt Q04912). The settings on record: at 0.1 µM.
Assay [13] has the same target. The conditions noted are these: at 1 µM.
The target in assay [14] is Proto-oncogene tyrosine-protein kinase ROS (Homo sapiens) (UniProt P08922). The conditions noted are these: at 0.1 µM.
For assay [15] the target is unchanged. The settings on record: at 1 µM.
Assay [16] concerns the target Proto-oncogene tyrosine-protein kinase Src (Homo sapiens) (UniProt P12931). The conditions noted are these: at 0.1 µM.
The target is the same in assay [17]. The settings on record: at 1 µM.
Assay [18] has as its target Tyrosine-protein kinase Srms (Homo sapiens) (UniProt Q9H3Y6). The conditions noted are these: at 0.1 µM.
Assay [19] has the same target. The settings on record: at 1 µM.
The target in assay [20] is Tyrosine-protein kinase SYK (Homo sapiens) (UniProt P43405). The settings on record: at 0.1 µM.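 Further: reported percentages are mean inhibition values for SYK.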

SMILES strings stand for the structures.

Sequence of Proto-oncogene tyrosine-protein kinase Src (Homo sapiens) (P12931 2-536 limits assumed): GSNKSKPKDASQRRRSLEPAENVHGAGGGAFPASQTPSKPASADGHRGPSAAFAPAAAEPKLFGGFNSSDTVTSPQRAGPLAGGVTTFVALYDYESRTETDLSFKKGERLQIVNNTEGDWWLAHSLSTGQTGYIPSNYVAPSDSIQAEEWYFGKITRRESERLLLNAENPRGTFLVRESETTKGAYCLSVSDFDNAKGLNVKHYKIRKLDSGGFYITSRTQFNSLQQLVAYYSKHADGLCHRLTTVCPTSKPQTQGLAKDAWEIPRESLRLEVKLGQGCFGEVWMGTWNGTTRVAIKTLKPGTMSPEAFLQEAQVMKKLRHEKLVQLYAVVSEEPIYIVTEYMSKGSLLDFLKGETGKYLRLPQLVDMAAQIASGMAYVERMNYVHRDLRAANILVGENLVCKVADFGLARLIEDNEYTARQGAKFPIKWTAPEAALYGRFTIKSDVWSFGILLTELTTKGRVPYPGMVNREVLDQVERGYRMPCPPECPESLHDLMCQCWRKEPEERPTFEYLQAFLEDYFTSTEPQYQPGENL
Sequence of Proto-oncogene tyrosine-protein kinase ROS (Homo sapiens) (P08922 whole entry): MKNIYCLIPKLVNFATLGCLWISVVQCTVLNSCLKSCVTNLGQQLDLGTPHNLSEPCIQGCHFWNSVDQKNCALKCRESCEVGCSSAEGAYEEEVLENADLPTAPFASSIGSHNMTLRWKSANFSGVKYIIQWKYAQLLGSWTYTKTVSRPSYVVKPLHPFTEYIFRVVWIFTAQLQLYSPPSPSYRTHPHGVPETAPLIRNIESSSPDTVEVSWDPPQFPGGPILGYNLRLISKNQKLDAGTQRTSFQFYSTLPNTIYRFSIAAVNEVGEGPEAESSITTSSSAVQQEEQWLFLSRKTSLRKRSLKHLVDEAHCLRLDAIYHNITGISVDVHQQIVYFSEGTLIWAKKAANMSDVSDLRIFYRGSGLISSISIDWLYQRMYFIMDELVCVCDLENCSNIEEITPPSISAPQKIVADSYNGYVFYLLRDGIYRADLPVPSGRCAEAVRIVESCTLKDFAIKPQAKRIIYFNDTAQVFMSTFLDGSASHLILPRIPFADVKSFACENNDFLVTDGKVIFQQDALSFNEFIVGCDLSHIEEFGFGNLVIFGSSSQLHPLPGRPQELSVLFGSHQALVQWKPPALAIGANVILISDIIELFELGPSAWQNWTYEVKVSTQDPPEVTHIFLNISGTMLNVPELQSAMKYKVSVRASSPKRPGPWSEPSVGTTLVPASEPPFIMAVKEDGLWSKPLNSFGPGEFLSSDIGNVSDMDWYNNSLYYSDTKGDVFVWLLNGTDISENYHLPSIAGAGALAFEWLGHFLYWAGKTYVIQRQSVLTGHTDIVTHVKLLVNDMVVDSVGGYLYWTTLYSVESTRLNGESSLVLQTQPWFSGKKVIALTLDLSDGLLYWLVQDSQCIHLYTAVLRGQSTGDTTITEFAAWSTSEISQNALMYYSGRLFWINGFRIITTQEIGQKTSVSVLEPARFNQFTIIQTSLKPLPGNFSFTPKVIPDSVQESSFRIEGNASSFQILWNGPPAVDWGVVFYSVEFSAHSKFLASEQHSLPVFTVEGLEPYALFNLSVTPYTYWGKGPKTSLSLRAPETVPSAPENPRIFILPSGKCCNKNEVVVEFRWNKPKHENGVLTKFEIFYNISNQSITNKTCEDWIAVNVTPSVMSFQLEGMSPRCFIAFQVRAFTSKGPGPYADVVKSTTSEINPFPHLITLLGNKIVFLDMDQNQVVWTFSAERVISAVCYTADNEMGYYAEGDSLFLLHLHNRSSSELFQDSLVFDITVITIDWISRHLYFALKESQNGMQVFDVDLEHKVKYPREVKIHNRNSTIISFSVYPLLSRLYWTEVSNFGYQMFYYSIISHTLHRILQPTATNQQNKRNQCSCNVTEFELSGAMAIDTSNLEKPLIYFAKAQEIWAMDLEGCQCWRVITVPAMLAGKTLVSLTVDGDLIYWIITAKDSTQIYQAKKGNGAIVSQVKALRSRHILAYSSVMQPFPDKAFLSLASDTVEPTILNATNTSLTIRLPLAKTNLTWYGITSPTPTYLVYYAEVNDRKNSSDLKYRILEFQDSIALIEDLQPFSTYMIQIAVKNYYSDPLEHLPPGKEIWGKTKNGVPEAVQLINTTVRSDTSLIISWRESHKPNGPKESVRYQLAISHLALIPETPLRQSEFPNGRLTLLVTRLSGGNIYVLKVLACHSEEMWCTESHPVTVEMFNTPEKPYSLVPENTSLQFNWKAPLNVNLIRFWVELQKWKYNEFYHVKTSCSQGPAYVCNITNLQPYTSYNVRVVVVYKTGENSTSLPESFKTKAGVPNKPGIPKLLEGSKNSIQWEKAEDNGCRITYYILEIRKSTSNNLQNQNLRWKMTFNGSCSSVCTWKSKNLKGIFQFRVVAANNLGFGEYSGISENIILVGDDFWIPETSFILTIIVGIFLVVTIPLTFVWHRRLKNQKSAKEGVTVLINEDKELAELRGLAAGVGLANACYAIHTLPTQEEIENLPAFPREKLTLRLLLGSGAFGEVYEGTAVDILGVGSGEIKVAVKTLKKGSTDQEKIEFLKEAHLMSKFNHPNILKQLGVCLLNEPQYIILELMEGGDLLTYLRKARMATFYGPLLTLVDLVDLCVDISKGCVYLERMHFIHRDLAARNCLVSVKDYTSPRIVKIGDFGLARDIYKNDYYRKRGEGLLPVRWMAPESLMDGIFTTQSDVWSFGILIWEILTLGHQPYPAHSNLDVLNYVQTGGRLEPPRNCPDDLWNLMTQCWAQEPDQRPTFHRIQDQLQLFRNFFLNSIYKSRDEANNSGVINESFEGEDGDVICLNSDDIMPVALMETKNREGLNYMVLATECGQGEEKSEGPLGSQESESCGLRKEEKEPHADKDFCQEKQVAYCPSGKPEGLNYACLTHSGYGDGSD
Sequence of Proto-oncogene tyrosine-protein kinase receptor Ret (Homo sapiens), P07949 [Y791F] (P07949 whole entry Y791F): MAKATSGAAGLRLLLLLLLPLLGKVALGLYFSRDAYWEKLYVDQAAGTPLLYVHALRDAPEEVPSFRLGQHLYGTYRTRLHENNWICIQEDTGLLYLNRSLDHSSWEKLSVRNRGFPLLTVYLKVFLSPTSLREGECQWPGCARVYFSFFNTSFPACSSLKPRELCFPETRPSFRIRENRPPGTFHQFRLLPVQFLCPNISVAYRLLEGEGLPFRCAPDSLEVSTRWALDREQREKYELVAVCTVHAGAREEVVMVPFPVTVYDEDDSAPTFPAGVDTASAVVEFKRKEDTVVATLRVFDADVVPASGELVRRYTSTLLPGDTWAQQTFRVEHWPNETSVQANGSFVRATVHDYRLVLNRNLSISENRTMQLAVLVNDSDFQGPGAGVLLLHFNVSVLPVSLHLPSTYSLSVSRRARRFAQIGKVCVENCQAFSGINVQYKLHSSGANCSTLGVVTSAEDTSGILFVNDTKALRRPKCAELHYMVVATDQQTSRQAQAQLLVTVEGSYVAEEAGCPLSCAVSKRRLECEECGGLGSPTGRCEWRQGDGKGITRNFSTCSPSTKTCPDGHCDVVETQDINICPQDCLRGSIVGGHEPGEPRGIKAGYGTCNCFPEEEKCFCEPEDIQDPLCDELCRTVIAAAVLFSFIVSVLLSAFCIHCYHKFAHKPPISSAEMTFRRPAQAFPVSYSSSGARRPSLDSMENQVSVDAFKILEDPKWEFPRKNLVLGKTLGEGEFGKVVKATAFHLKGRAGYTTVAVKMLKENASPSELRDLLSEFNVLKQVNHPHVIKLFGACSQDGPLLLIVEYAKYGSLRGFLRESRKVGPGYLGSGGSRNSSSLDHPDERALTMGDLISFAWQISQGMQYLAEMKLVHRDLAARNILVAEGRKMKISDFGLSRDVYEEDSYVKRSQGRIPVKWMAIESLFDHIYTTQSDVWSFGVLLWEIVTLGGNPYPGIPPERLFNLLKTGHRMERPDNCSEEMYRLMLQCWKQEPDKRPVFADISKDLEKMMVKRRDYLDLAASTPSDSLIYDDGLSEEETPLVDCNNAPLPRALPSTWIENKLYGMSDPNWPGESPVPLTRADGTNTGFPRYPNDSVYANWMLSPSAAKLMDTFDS
Sequence of Protein-tyrosine kinase 2-beta (Homo sapiens) (Q14289 whole entry, looked up): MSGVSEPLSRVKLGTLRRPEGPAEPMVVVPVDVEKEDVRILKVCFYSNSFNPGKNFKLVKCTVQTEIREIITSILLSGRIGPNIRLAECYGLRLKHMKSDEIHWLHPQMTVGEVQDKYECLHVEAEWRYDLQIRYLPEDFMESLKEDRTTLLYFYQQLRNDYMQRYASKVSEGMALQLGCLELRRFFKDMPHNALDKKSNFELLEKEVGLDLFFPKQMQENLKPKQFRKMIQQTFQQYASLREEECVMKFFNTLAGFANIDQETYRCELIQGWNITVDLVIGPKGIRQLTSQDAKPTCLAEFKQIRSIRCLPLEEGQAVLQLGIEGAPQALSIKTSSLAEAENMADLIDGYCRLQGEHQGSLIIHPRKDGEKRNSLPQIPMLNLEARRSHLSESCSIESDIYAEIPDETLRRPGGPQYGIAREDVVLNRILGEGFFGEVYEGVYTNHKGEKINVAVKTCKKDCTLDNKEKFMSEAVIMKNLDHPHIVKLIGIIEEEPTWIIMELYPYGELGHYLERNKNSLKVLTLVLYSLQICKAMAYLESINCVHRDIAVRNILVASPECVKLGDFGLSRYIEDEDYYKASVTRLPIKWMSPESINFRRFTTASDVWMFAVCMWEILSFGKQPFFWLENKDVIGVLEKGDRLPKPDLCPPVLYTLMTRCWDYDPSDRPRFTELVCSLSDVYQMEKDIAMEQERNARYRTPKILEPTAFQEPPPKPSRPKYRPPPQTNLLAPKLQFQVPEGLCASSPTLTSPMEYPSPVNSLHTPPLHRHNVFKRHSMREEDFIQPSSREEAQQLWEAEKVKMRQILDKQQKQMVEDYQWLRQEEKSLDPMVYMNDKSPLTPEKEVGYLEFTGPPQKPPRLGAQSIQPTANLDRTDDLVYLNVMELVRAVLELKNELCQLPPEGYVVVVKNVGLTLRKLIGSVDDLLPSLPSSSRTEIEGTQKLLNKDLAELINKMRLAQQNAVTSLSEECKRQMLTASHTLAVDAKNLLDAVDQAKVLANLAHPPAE
Sequence of Proto-oncogene tyrosine-protein kinase receptor Ret (Homo sapiens) (P07949 whole entry): as the sequence (P07949 whole entry Y791F) above, with F791Y counted along it
Sequence of Proto-oncogene tyrosine-protein kinase receptor Ret (Homo sapiens), P07949 [V804L] (P07949 whole entry V804L): as the sequence (P07949 whole entry Y791F) above, with F791Y, V804L counted along it

Take `NC(=O)Cc1ccccc1Oc1nccc(-c2c(-c3ccc(F)cc3)ncn2C2CCNCC2)n1`: the inhibition – broadly, the relative decrease from the control value, in per cent – stood at 5.76% in assay [1]; 1.11% in assay [2]; 3.64% in [3]; 5.56% in [4]; 3.38% in assay [5]; 5.79% in [6]. The inhibition in [7] is 3.25%; in [8], 2.51%; in [9], 0.95%; in assay [10], 3.81%; in assay [11], 4.66%; in [12], -4.83%. For the same compound, the inhibition in assay [13] was 4.24%; in [14], 6.52%; in [15], 7.32%; in assay [16] it was 1.88%; in assay [17], 5.52%; in [18], -1.62%. Further, the inhibition was -0.3% in assay [19] and -2.13% in assay [20].

`Clc1ccc(CNc2nccc(-c3cnn4ncccc34)n2)cc1`: the inhibition in assay [1] was 13.8%; in assay [2], 0.01%; in assay [3] it was 1.32%; in [4], -4.51%; in assay [5], 2.8%; in [6] it was 0.88%. For the same compound, the inhibition in assay [7] was 5.75%; in assay [8], -0.76%; in assay [9], 5.56%; in assay [10], -0.42%; in assay [11], 20.4%; in assay [12], -1.7%. The inhibition is 6.29% in assay [13]; 0.86% in assay [14]; 6.59% in assay [15]; 0.82% in [16]; 6.25% in assay [17]; 0.35% in [18]. The results for the inhibition in [19] and in assay [20] were -1.1% and 2.92%, respectively.

Turning to `COc1cc(Nc2ncc(-c3ccccc3)o2)cc(OC)c1OC`, the inhibition was 74.2% in assay [1]; 0.5% in assay [2]; 4.26% in assay [3]; -6.53% in assay [4]; 5.39% in assay [5]; 2.33% in assay [6]. The inhibition is 15.5% in assay [7]; 1% in assay [8]; 16.2% in assay [9]; 0.66% in [10]; 16.2% in assay [11]; -0.55% in assay [12]. In addition, the inhibition is 3.47% in assay [13]; 2.53% in [14]; 15.8% in assay [15]; 19.7% in assay [16]; 72.4% in assay [17]; -1.26% in [18]. The results for the inhibition in [19] and in assay [20] were 3.83% and -0.67%, respectively.

Consider `COc1cc2ncn(-c3cc(OCc4cccs4)c(C(N)=O)s3)c2cc1OC`, for which the inhibition is 72.5% in assay [1]; 1.41% in [2]; 1.32% in assay [3]; 3.08% in [4]; 6.94% in [5]; 11.9% in assay [6]. Moreover, the inhibition was determined as 43.5% in assay [7]; 7.23% in [8]; 24.7% in assay [9]; 15% in [10]; 54.5% in assay [11]; 5.86% in assay [12]. Moreover, the inhibition in assay [13] came out at 7.33%; in [14] it was 7.93%; in assay [15] it was 30.5%; in assay [16], 3.31%; in assay [17] it was 17.6%; in [18], 2.39%. The inhibition was 7.35% in assay [19] and 0.21% in assay [20].

`CS(=O)(=O)CCNCc1cc(-c2cc3c(Nc4ccc(OCc5cccc(F)c5)c(Cl)c4)ncnc3s2)cs1`: the inhibition in assay [1] was determined as 11.2%; in [2] it was 4.58%; in assay [3], 3.68%; in [4] it was 4.47%; in assay [5], 4.63%; in assay [6], 7.3%. The inhibition in assay [7] came to 7.36%; in assay [8], 4.33%; in assay [9], 7.85%; in [10] it was 8.47%; in assay [11], 9.4%; in [12], 2.33%. For the same compound, the inhibition in assay [13] was 4%; in [14], 6.34%; in assay [15], 10%; in assay [16], 10.7%; in [17] it was 14.7%; in assay [18], -2.71%. Also, the inhibition in assay [19] is -1.03%; in assay [20], -1.05%.

Regarding `COc1cccc(/C=N/Nc2ncnc3c2cnn3-c2cccc(OC)c2)c1`, the inhibition is 11% in assay [1]; 2.06% in assay [2]; 3.36% in assay [3]; 1% in assay [4]; 10.2% in assay [5]; 0.27% in assay [6]. The inhibition in assay [7] came to 6.95%; in assay [8], 0.36%; in assay [9] it was 1.63%; in assay [10], 3.95%; in assay [11] it was 6.96%; in [12], 0.75%. Besides, the inhibition in assay [13] was 4.77%; in assay [14], 5.15%; in [15], 8.27%; in assay [16] it was 7.02%; in [17] it was 17.5%; in [18], -1.15%. Moreover, the inhibition was -3.63% in assay [19] and 2.69% in [20].

As to `CNC(=O)c1cncc(/C=C/c2c(C)cccc2C)c1`, the inhibition was 26.2% in [1]; 1.71% in assay [2]; 17.3% in assay [3]; -2.5% in [4]; -2.35% in [5]; 4.57% in assay [6]. The inhibition in [7] was 7.32%; in [8] it was -0.1%; in assay [9] it was 6.46%; in [10], 1.16%; in assay [11], 17.6%; in assay [12], 1.75%. In addition, the inhibition was 0.77% in assay [13]; -2.1% in assay [14]; 1.85% in assay [15]; 17.5% in assay [16]; 59% in [17]; 2.41% in assay [18]. In addition, the inhibition in assay [19] turned out to be 9.33%; in assay [20] it was 0.05%.

With `NC(=O)c1cc(-c2ccncc2)cc(-c2ccccc2)c1N`, the inhibition in assay [1] worked out at 26%; in assay [2] it was 3.05%; in [3] it was 7.89%; in [4] it was 10.8%; in assay [5] it was 13.4%; in assay [6] it was 6.99%. Besides, the inhibition in assay [7] was 27%; in [8], 2.8%; in [9], 6.36%; in assay [10], 6.34%; in assay [11], 42.3%; in [12], 4.63%. The inhibition was found to be 2.14% in [13]; 5.79% in assay [14]; 14.7% in assay [15]; 10.4% in [16]; 59.8% in [17]; 0.18% in [18]. For the same compound, the inhibition in assay [19] was 5.81%; in [20] it was -0.73%.

As to `FC(F)(F)c1cccc(Nc2nccc(-c3cnn4nc(-c5ccccc5)ccc34)n2)c1`, the inhibition in [1] is 37.1%; in [2], 1.24%; in assay [3], 0.8%; in [4], -1%; in [5], 7.77%; in assay [6], 0.18%. Also, the inhibition turned out to be 2.88% in assay [7]; 3.76% in [8]; 4.5% in assay [9]; 3.91% in [10]; 9% in [11]; 3.97% in assay [12]. For the same compound, the inhibition in [13] is 1.8%; in [14], 0.97%; in assay [15], 9.02%; in assay [16], 5.04%; in [17], 8.31%; in assay [18], -0.79%. Besides, the results for the inhibition in [19] and in assay [20] were -0.77% and -0.05%, respectively.

In the case of `O=C1Nc2ccccc2/C1=C/Nc1ccc(-n2cncn2)cc1`, the inhibition in assay [1] is 33.4%; in [2] it was 2.78%; in [3] it was 3.04%; in [4], 11.7%; in assay [5], 24.7%; in assay [6], 15.4%. Further, the inhibition in [7] turned out to be 48.6%; in assay [8], 20.2%; in assay [9], 67.3%; in assay [10] it was 12.9%; in [11], 53.2%; in assay [12], 7.27%. The inhibition turned out to be 6.25% in assay [13]; 6.51% in [14]; 8.39% in assay [15]; 9.95% in assay [16]; 19.2% in [17]; 0.3% in assay [18]. For the same compound, the inhibition in assay [19] is -0.18%; in [20], -1.28%.

As for `COc1cc(N2CCN(C(C)C)CC2)ccc1Nc1nc(Nc2ccc(F)cc2C(=O)NC[C@@H](O)CO)c2cc[nH]c2n1`, the inhibition in assay [1] is 5.07%; in [2] it was 2.85%; in [3] it was 4.03%; in assay [4], 87.3%; in assay [5], 96.5%; in assay [6], 5.61%. Besides, the inhibition turned out to be 8.19% in assay [7]; 5.31% in assay [8]; 18.4% in [9]; 6.02% in assay [10]; 13.9% in assay [11]; 7.42% in assay [12]. For the same compound, the inhibition was 2.76% in assay [13]; 17.8% in assay [14]; 60% in assay [15]; 3.75% in [16]; 9.14% in [17]; -2.12% in assay [18]. For the same compound, the inhibition was -0.49% in assay [19] and -1.02% in assay [20].

`Cc1ccc(C(=O)NC2CCC2)cc1-c1ccc(C(=O)NCC2CC2)cc1`: the inhibition in [1] was determined as 4.37%; in assay [2] it was 1.45%; in assay [3] it was 0.56%; in assay [4], 4.2%; in assay [5], 4.27%; in [6], 7.54%. Further, the inhibition in assay [7] is 8.34%; in assay [8], 4.17%; in assay [9], -0.01%; in assay [10], 2.44%; in assay [11], 2.67%; in assay [12], 5.75%. Further, the inhibition is 4.87% in assay [13]; 3.25% in [14]; 2.72% in assay [15]; 1.78% in [16]; 4.45% in [17]; -2.12% in assay [18]. Further, the inhibition in assay [19] was -0.59%; in assay [20] it was -0.95%.

In the case of `NS(=O)(=O)c1ccc(N/N=C2\C(=O)Nc3ccc(-c4cnco4)cc32)cc1`, the inhibition in [1] was determined as 50.4%; in [2] it was 1.59%; in assay [3] it was 1.95%; in assay [4], 9.59%; in assay [5], 19.7%; in [6], 7.98%. The inhibition in assay [7] came out at 29%; in assay [8] it was 15%; in [9], 54%; in assay [10] it was 8.71%; in assay [11], 31.9%; in [12] it was 7.46%. The inhibition in assay [13] stood at 4.84%; in assay [14] it was 6.83%; in assay [15] it was 9.22%; in assay [16], 3.76%; in assay [17] it was 20.5%; in [18], 0.38%. Also, the inhibition amounted to 0.29% in [19] and 0.72% in assay [20].
